Compound activity (PubChem)
TEAD-YAP inh = TEAD-YAP interaction inhibition. HEK-TIYL cells, TEAD-Gal4/YAP UAS-luciferase luminescence. inhibition, % at 9.12 µM. 640,000 tested, 1.4% active. AID 1259422; in the data active means inhibition above about 32%
MITF primary = human MITF inhibition, primary screen | O75030 | AlphaScreen MITF homodimerization, bead proximity signal | inhibition, % at 2.6 µM | 650,000 tested, 0.91% active | AID 1259374; in the data active means inhibition above about 50%
Target sequence (O75030 whole entry, looked up): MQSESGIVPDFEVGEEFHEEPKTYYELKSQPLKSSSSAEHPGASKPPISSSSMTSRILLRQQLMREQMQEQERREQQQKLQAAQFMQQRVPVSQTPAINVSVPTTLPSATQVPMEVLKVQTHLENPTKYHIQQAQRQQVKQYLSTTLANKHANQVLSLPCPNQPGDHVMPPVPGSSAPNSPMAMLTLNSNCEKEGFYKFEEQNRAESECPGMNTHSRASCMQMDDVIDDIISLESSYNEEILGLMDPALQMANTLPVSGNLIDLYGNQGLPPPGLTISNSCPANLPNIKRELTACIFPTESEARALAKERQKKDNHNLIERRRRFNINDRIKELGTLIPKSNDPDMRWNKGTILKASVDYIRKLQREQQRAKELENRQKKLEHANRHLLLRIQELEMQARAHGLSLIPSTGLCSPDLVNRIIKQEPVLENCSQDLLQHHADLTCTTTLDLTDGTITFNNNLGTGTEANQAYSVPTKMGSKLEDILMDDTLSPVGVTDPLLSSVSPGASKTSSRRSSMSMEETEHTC
GPR151 activ = activators of human GPR151 | AID 1508602 | 650,000 tested, 1% active | activation, % at 11.2 µM | PathHunter beta-arrestin GPR151 cells, luminescence; in the data active means activation above about 4.9%
FBW7 activator = activators of human E3 ligase FBW7. Q969H0. normalized activity (activation), % at 26.1 µM. 650,000 tested, 0.13% active. AlphaScreen FBW7–phospho-cyclin E peptide binding, activator screen; in the data active means normalized activity above about 1.9%;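 further: purified mutant Fbw7 with reduced substrate affinity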
MITF inh conf = human MITF inhibition, confirmation; shares compounds with MITF primary; AlphaScreen MITF homodimerization, biotin/His-MITF beads; inhibition, % at 2.6 µM; 4,700 tested, 16% active;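 active means inhibition above a cutoff derived from the DMSO control wells, cut at about 28% in these data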;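 further: inhibitors lower the bead chemiluminescence by keeping MITF from dimerizing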
AlphaScreen DR = AlphaScreen optical interference, dose response counter-screen. shares compounds with MITF primary. AlphaScreen optical interference counterscreen, cell-free. IC50, µM. 480 tested, 6% active. AID 1259373; call rule not given here
AlphaScreen intf2 = optically interferes with AlphaScreen signal; shares compounds with MITF primary; inhibition, % at 2.6 µM; LysRS AlphaScreen counterscreen, signal interference, triplicate; AID 1259376; 4,700 tested, 7.6% active;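 active means inhibition above a cutoff derived from the DMSO control wells, cut at about 30% in these data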
Each line names hits and unclear results; the compound was inactive in the other large screens (follow-up assays come after a bar, where shown); ! = a repeat was not active. A selection: hits, their analogues and other compounds. The true share with any hit is near 3.5%.

COc1cccc(CN2CCN(Cc3ccc(F)cc3)CC2)c1OC	MITF primary 80 | MITF inh conf inactive | AlphaScreen intf2 inactive
O=C(CCSc1nnc2ccccn12)Nc1ccc(F)cc1	MITF primary 67 | MITF inh conf inactive | AlphaScreen intf2 inactive
CS(=O)(=O)N1CCN(C2CCCCC2)CC1	MITF primary 58 | MITF inh conf inactive | AlphaScreen intf2 inactive
Oc1ccc(Br)cc1CN1CCN(CC2CC3C=CC2C3)CC1 (stereo not given)	none
CC(C)CNC(=O)c1cccc2ccccc12	none
CCn1c(=O)c2c(nc3n(-c4ccc(Oc5ccccc5)cc4)c(C)cn23)n(C)c1=O	none
O=[N+]([O-])c1ccccc1CN1CCC(N2CCCCCC2)CC1	MITF primary 79 | MITF inh conf inactive | AlphaScreen intf2 inactive
CCN(CC)CCN(C)Cc1c(F)cccc1Cl	MITF primary 56.5 | MITF inh conf inactive | AlphaScreen intf2 inactive
COC(=O)c1ccccc1NC(=O)CN1C(=O)C2C3C=CC(C3)C2C1=O (stereo not given)	none
COc1cccc(CN2CCN(Cc3ccccc3C(F)(F)F)CC2)c1OC	MITF primary 67 | MITF inh conf inactive | AlphaScreen intf2 inactive
CCCCn1c(SCc2nc3ccccc3[nH]2)nc2c(sc(=S)n2CCc2ccccc2)c1=O	none
Cc1cccc(NC(=S)N2CCN(CCO)CC2)c1C	none
COCc1cc(=O)[nH]c(Nc2nc3ccccc3o2)n1	MITF primary 64.6 | MITF inh conf 75.0 | AlphaScreen intf2 100.6
CCOC(=O)c1sc2nc(SCC#N)n(Cc3ccccc3OC)c(=O)c2c1C	none
CCOC(=O)c1cnc2ccccc2c1Nc1ccc(O)cc1	none
CCOC(=O)C1(CCCc2ccccc2)CCN(C(=O)CN2CCCCC2=O)CC1	none
CCOc1ccc(CN2CCN(Cc3cc(OC)ccc3OC)CC2)cc1	MITF primary 79.0 | MITF inh conf inactive | AlphaScreen intf2 inactive
O=C1N[C@@H](Cc2ccc(O)cc2)C(=O)N2CCN(C(=O)NCc3ccccc3)C[C@H]12	MITF primary 64 | MITF inh conf 69 | AlphaScreen DR inactive | AlphaScreen intf2 inactive
O=C(NC(=S)NNC(=O)c1ccccc1O)c1cccs1	MITF primary 78 | MITF inh conf inactive | AlphaScreen intf2 100
OC1CCN(Cc2ccccc2C(F)(F)F)CC1	none
Cn1c(=O)[nH]c(=O)c2c1nc(Cl)n2CC(N)=O	MITF primary 82 | MITF inh conf inactive | AlphaScreen intf2 inactive
COc1ccc(NCC(=O)n2nc(C)cc2C)cc1	none
Cc1cccc(CC(=O)Nc2c3c(nn2-c2ccc(F)cc2)CS(=O)C3)c1 (stereo not given)	MITF primary 88 | MITF inh conf inactive | AlphaScreen intf2 inactive
O=[N+]([O-])c1ccc(N2CCN(Cc3cccc([N+](=O)[O-])c3)CC2)cc1	none
COc1ccc(CN2CCC(N3CCN(c4ccccc4)CC3)CC2)cc1OC	MITF primary 56 | MITF inh conf inactive | AlphaScreen intf2 inactive
c1ccc(Cc2cn[nH]c2C2CCN(C3CCSC3)CC2)cc1 (stereo not given)	none
CC(=O)c1cccc(NC(=O)c2ccc(C)cc2)c1	none
C/C=C/c1ccc(OCCCCN2CCNCC2)c(OC)c1	MITF primary 59 | MITF inh conf inactive | AlphaScreen intf2 inactive
CC(=O)N(C)c1ccc(OCC(O)CN2CCN(c3ccccn3)CC2)cc1 (stereo not given)	MITF primary 65 | MITF inh conf inactive | AlphaScreen intf2 inactive
N#Cc1ccccc1S(=O)(=O)Nc1ccc(Cl)c(C(F)(F)F)c1	none
OCCN1CCN(c2cc(-c3ccccc3)c3ccccc3n2)CC1	MITF primary 76.0 | MITF inh conf inactive | AlphaScreen intf2 inactive
CCN1CCN(Cc2ccc(NC(=O)Nc3ccc(OC)cc3)cc2)CC1	none
C=C1c2c(Cl)ccc(O)c2C(O)=C2C(=O)[C@]3(O)C(O)=C(C(N)=O)C(=O)[C@@H](N(C)C)[C@@H]3[C@@H](O)[C@H]12	MITF primary 63 | MITF inh conf 85 | AlphaScreen DR inactive | AlphaScreen intf2 30!
O=C(CSc1ccc(-c2ccccn2)nn1)Nc1ccccc1F	MITF primary 52.0 | MITF inh conf 56.1 | AlphaScreen intf2 88.5
COC(=O)c1c(NC(=O)CCCOc2ccc(C)cc2)sc2c1CCCC2	MITF primary 78.0 | MITF inh conf inactive | AlphaScreen intf2 inactive
Cc1nn(Cc2cccc(C(=O)Nc3ccc(I)cc3)c2)c(C)c1Br	none
C(=N\N1CCOCC1)/c1cccc(Oc2ccccc2)c1	MITF primary 70 | MITF inh conf inactive | AlphaScreen intf2 inactive
CCOc1cc(C(Nc2cccnc2)c2ccc3cccnc3c2O)ccc1O (stereo not given)	none
O=C1CSC(=O)N1CC(O)COc1cccc2ccccc12 (stereo not given)	MITF primary 89 | MITF inh conf inactive | AlphaScreen intf2 inactive
O=C1N[C@@H](Cc2ccc(Cl)cc2)C(=O)N2CCN(C(=O)NCc3ccccc3)C[C@H]12	MITF primary 73 | MITF inh conf 71 | AlphaScreen DR inactive | AlphaScreen intf2 inactive
C=CCNCCCCOc1ccc(C)cc1[N+](=O)[O-]	MITF primary 75 | MITF inh conf inactive | AlphaScreen intf2 inactive
COc1ccc(Br)cc1CN1CCN(S(=O)(=O)Cc2ccccc2)CC1	MITF primary 62 | MITF inh conf inactive | AlphaScreen intf2 inactive
COc1ccc(CCNCC(=O)Nc2ccccc2N2CCOCC2)cc1	MITF primary 60.1 | MITF inh conf inactive | AlphaScreen intf2 inactive
O=C(N1CCn2cnnc2C1)C1(c2ccccc2)CCCC1	none
C=CCOc1ccc(/C=N/NC(=O)C(=O)Nc2cccc(Cl)c2)cc1OCC	none
Cc1occc1C(=O)NNC(=S)NCC1CCCO1 (stereo not given)	none
CCOC(=O)c1ccc(Nc2ccc3nonc3c2[N+](=O)[O-])cc1	none
COCC(=O)NNC(=O)c1ccc(C)cc1	none
CCOC(=O)C(CC)Sc1nnc2n1CCN2c1ccccc1 (stereo not given)	none
O=[N+]([O-])c1ccccc1CN1CCN(C2CCCCC2)CC1	MITF primary 64 | MITF inh conf inactive | AlphaScreen intf2 inactive
COc1ccc(OC)c(CN2CCN(C/C=C/c3ccccc3)CC2)c1	MITF primary 80.5 | MITF inh conf inactive | AlphaScreen intf2 inactive
FC(F)(F)c1ccccc1CN1CCN(Cc2ccncc2)CC1	MITF primary 71 | MITF inh conf inactive | AlphaScreen intf2 inactive
COc1ccc(C(=O)Nc2ccc(C)c([N+](=O)[O-])c2)cc1	none
O=C1N[C@H](Cc2ccccc2)C(=O)N2CCN(C(=O)c3ccccc3)C[C@H]12	none
Fc1cccc(F)c1CN1CCOCC1	none
CCOc1ccc(S(=O)(=O)NCc2ccccc2)cc1C(=O)O	none
CCOC(=O)N1CCN(Cc2cn3ccccc3n2)CC1	MITF primary 61 | MITF inh conf inactive | AlphaScreen intf2 inactive
COc1ccc(CC2(CCC(=O)N3CCCCCC3)CCC(=O)N2)c2ccccc12 (stereo not given)	none
COc1ccc(CN2CCN(Cc3ccncc3)CC2)cc1OCc1ccccc1	MITF primary 63.5 | MITF inh conf inactive | AlphaScreen intf2 inactive
COc1ccc(OC)c(CN2CCC(N3CCCCC3)CC2)c1	MITF primary 52 | MITF inh conf inactive | AlphaScreen intf2 inactive
COc1cccc(NC(=O)CSc2nc3n[nH]c(C)c3c(=N)n2-c2ccc(C)cc2)c1	none
